Measured values taken from PubChem BioAssay (Tox21).
Inconclusive results are not listed. A number with no mark means an inactive call. Unless noted, calls follow the shape of the full dose curve.

Assay: qHTS assay to identify small molecule agonists of the NFkB signaling pathway (AID 1159509; active = well fitted curve in the direction sought with a large enough effect in the signal ratio in the repeat runs, not every such curve was filed as active; the % refers to the signal ratio)
Conditions: NFkB-bla ME-180 cells, beta-lactamase FRET ratio, 5 h; series mostly up to 61 µM; activation: at the top concentration
Method in brief: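 Beta-lactamase reporter assay run in quantitative high-throughput format on an NF-kB-responsive ME-180 line, with 5 hr compound treatment and a FRET-based blue/green fluorescence readout.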
% is scaled to controls: 0 for no effect and ±100 for the full control effect.

Row | SMILES | activation
1 | O=C1CC(=O)NC(=O)N1 | 0.148%
2 | CC(C)[N+](C)(CCC(C(N)=O)(c1ccccc1)c1ccccc1)C(C)C | 0.154%
3 | S=C=S | 0.0492%
4 | Cn1c(CCCC(=O)O)nc2cc(N(CCCl)CCCl)ccc21 | -0.257%
5 | CCSC(=O)Cl | -0.262% [at 78.8 µM]
6 | CC(C)(C)c1cc(O)ccc1O | -2.01%
7 | CCC(C)(C#N)N=NC(C)(C#N)CC (stereo not given) | 0.0059%
8 | O=C(Cl)C(Cl)Cl | -0.0465%
9 | COP(=O)(OC)O/C(C)=C/C(=O)N(C)C | -0.0443% [at 78.8 µM]
10 | COc1ccc(C=O)cc1O | 0.987% [at 78.8 µM]
11 | CCOC(=O)C(Cl)Cc1cc(-n2nc(C)n(C(F)F)c2=O)c(F)cc1Cl (stereo not given) | 0.17%
12 | CCN[C@@H](C)Cc1ccccc1 | -0.895% [at 78.8 µM]
13 | O=C1C2CC=CCC2C(=O)N1SC(Cl)(Cl)Cl (stereo not given) | 0.975%
14 | CCOC(=O)C(SP(=S)(OC)OC)c1ccccc1 (stereo not given) | -0.379%
15 | CCOC(=O)NC(C)(C)Cc1ccc(Cl)cc1 | -0.114%
16 | C=CCc1cc(OC)c2c(c1)OCO2 | 0.808% [at 78.8 µM]
17 | NC(=O)CS(=O)C(c1ccccc1)c1ccccc1 (stereo not given) | -0.0823%
18 | CCCCCCCCSC(=O)Oc1cc(Cl)nnc1-c1ccccc1 | -0.18%
19 | C1CN2CCC1CC2 | 0.0708%
20 | ClC1=C(Cl)C2(Cl)C(CBr)CC1(Cl)C2(Cl)Cl (stereo not given) | 0.0849%
21 | CCC1(c2ccccc2)C(=O)N(COC)C(=O)N(COC)C1=O | 0.141%
22 | NNC(N)=O | -0.451% [at 78.8 µM]
23 | Cc1cccc2sc3nncn3c12 | -0.592%
24 | C/C(=N\NC(=O)Nc1cc(F)cc(F)c1)c1ncccc1C(=O)O | 0.565%
25 | CNC(=O)O/N=C(/CSC)C(C)(C)C | -0.0928%
26 | COC(=O)c1ccc(CBr)cc1 | 0.0153% [at 78.8 µM]
27 | CCN(CC)C1CCCCC1 | -0.0141%
28 | CC#Cc1cc(C)nc(Nc2ccccc2)n1 | 1.31%
29 | CON(C)C(=O)Nc1ccc(Br)cc1 | -0.329%
30 | CC1NCCOC1c1ccccc1 (stereo not given) | -0.677%

Assay: qHTS assay to identify small molecule agonists of the NFkB signaling pathway - cell viability counter screen (AID 1159515); also: nearly all actives have a fitted effect of over 55% in size
Conditions: NFkB-bla ME-180 viability, CellTiter-Glo luminescence, 5 h; series mostly up to 61 µM; activity, negative = cytotoxic: at the top concentration
Method in brief: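 Cells are seeded (2,000 NFkB-bla ME-180 per well), rested overnight, and dosed with DMSO-dissolved compounds for 5 hr at 37 C. Viability is then read by CellTiter-Glo luminescence after 30 min at room temperature.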

Row | SMILES | activity, negative = cytotoxic
31 | O=C1CC(=O)NC(=O)N1 | -1.61%
32 | CC(C)[N+](C)(CCC(C(N)=O)(c1ccccc1)c1ccccc1)C(C)C | -27.9%
33 | S=C=S | 12.6%
34 | Cn1c(CCCC(=O)O)nc2cc(N(CCCl)CCCl)ccc21 | -1.09%
35 | CCSC(=O)Cl | 1.31% [at 78.8 µM]
36 | CC(C)(C)c1cc(O)ccc1O | -1.71%
37 | CCC(C)(C#N)N=NC(C)(C#N)CC (stereo not given) | 13.3%
38 | O=C(Cl)C(Cl)Cl | 15.1%
39 | COP(=O)(OC)O/C(C)=C/C(=O)N(C)C | 10.9% [at 78.8 µM]
40 | CON(C)C(=O)Nc1ccc(Br)c(Cl)c1 | 0.257%
41 | COc1ccc(C=O)cc1O | -21.2% [at 78.8 µM]
42 | CCOC(=O)C(Cl)Cc1cc(-n2nc(C)n(C(F)F)c2=O)c(F)cc1Cl (stereo not given) | 8.24%
43 | CCN[C@@H](C)Cc1ccccc1 | -6.69% [at 78.8 µM]
44 | O=C1C2CC=CCC2C(=O)N1SC(Cl)(Cl)Cl (stereo not given) | -6.01%
45 | O=C(Cl)C(Cl)(Cl)Cl | 1.57% [at 78.8 µM]
46 | CCN(CCO)CCn1c(Cc2ccccc2)nc2c1c(=O)n(C)c(=O)n2C | -0.286%
47 | CCOC(=O)C(SP(=S)(OC)OC)c1ccccc1 (stereo not given) | -0.487%
48 | CCOC(=O)NC(C)(C)Cc1ccc(Cl)cc1 | 3.02%

Row | SMILES | activity, negative = cytotoxic
49 | C=CCc1cc(OC)c2c(c1)OCO2 | -0.857% [at 78.8 µM]
50 | CN1COCN(Cc2cnc(Cl)s2)/C1=N\[N+](=O)[O-] | -0.521%
51 | NC(=O)CS(=O)C(c1ccccc1)c1ccccc1 (stereo not given) | 7.33%
52 | CCCCCCCCSC(=O)Oc1cc(Cl)nnc1-c1ccccc1 | 1.27%
53 | C1CN2CCC1CC2 | -0.952%
54 | ClC1=C(Cl)C2(Cl)C(CBr)CC1(Cl)C2(Cl)Cl (stereo not given) | 6.76%
55 | CCC1(c2ccccc2)C(=O)N(COC)C(=O)N(COC)C1=O | 0.326%
56 | NNC(N)=O | -9.54% [at 78.8 µM]
57 | Cc1cccc2sc3nncn3c12 | 1.28%
58 | C/C(=N\NC(=O)Nc1cc(F)cc(F)c1)c1ncccc1C(=O)O | -0.987%
59 | CNC(=O)O/N=C(/CSC)C(C)(C)C | -5.41%
60 | COC(=O)c1ccc(CBr)cc1 | 0.485% [at 78.8 µM]
61 | CCN(CC)C1CCCCC1 | 6.98%
62 | CC(C)(N)Cc1ccccc1Cl | 1.35%
63 | CC#Cc1cc(C)nc(Nc2ccccc2)n1 | -0.886%
64 | CON(C)C(=O)Nc1ccc(Br)cc1 | -1.99%
65 | CC1NCCOC1c1ccccc1 (stereo not given) | 8.81%

Assay: qHTS assay to identify small molecule agonists of the endoplasmic reticulum stress response signaling pathway (AID 1159516; active = well fitted activation curve with a large enough effect in the signal ratio in the repeat runs, not every such curve was filed as active; the % refers to the signal ratio)
Conditions: ESRE-bla HeLa, ER stress beta-lactamase reporter, 5 h; series mostly up to 61 µM; activation: at the top concentration
Method in brief: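 Cells are seeded at 1,500 per well and incubated overnight. Compounds in DMSO are added for 5 hr at 37 C, then beta-lactamase FRET substrate for 2 hr at room temperature, and fluorescence at 460 and 530 nm is measured.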

Row | SMILES | activation
66 | O=C1CC(=O)NC(=O)N1 | -0.717%
67 | CC(C)[N+](C)(CCC(C(N)=O)(c1ccccc1)c1ccccc1)C(C)C | 1.11%
68 | S=C=S | -1.89%
69 | Cn1c(CCCC(=O)O)nc2cc(N(CCCl)CCCl)ccc21 | -2.39%
70 | CCSC(=O)Cl | 1.59% [at 78.8 µM]
71 | CC(C)(C)c1cc(O)ccc1O | -7.36%
72 | CCC(C)(C#N)N=NC(C)(C#N)CC (stereo not given) | 1.88%
73 | O=C(Cl)C(Cl)Cl | -0.0836%
74 | COP(=O)(OC)O/C(C)=C/C(=O)N(C)C | 2.59% [at 78.8 µM]
75 | CON(C)C(=O)Nc1ccc(Br)c(Cl)c1 | -3.22%
76 | COc1ccc(C=O)cc1O | -0.146% [at 78.8 µM]
77 | CCOC(=O)C(Cl)Cc1cc(-n2nc(C)n(C(F)F)c2=O)c(F)cc1Cl (stereo not given) | -3.25%
78 | CCN[C@@H](C)Cc1ccccc1 | 1.69% [at 78.8 µM]
79 | O=C1C2CC=CCC2C(=O)N1SC(Cl)(Cl)Cl (stereo not given) | -9.33%
80 | O=C(Cl)C(Cl)(Cl)Cl | 2.51% [at 78.8 µM]
81 | CCN(CCO)CCn1c(Cc2ccccc2)nc2c1c(=O)n(C)c(=O)n2C | 0.109%
82 | CCOC(=O)C(SP(=S)(OC)OC)c1ccccc1 (stereo not given) | 0.921%
83 | CCOC(=O)NC(C)(C)Cc1ccc(Cl)cc1 | 3.66%

Row | SMILES | activation
84 | C=CCc1cc(OC)c2c(c1)OCO2 | -2.38% [at 78.8 µM]
85 | CN1COCN(Cc2cnc(Cl)s2)/C1=N\[N+](=O)[O-] | -0.893%
86 | NC(=O)CS(=O)C(c1ccccc1)c1ccccc1 (stereo not given) | -0.553%
87 | CCCCCCCCSC(=O)Oc1cc(Cl)nnc1-c1ccccc1 | -9.12%
88 | C1CN2CCC1CC2 | -3.64%
89 | ClC1=C(Cl)C2(Cl)C(CBr)CC1(Cl)C2(Cl)Cl (stereo not given) | -1.7%
90 | CCC1(c2ccccc2)C(=O)N(COC)C(=O)N(COC)C1=O | 0.92%
91 | NNC(N)=O | -0.33% [at 78.8 µM]
92 | Cc1cccc2sc3nncn3c12 | -0.11%
93 | C/C(=N\NC(=O)Nc1cc(F)cc(F)c1)c1ncccc1C(=O)O | 1.28%
94 | CNC(=O)O/N=C(/CSC)C(C)(C)C | -0.269%
95 | COC(=O)c1ccc(CBr)cc1 | -0.132% [at 78.8 µM]
96 | CCN(CC)C1CCCCC1 | 0.0827%
97 | CC(C)(N)Cc1ccccc1Cl | 1.83%
98 | CC#Cc1cc(C)nc(Nc2ccccc2)n1 | -0.921%
99 | CON(C)C(=O)Nc1ccc(Br)cc1 | 2.15%
100 | CC1NCCOC1c1ccccc1 (stereo not given) | -1.37%
